Columns and labels:
Experiment in all cases: DAPPL (digital affinity profiling via proximity ligation, sequencing); 10 mM Tris-HCl pH 7.5, 50 mM NaCl, 1 mM DTT, 4% glycerol, room temperature, 30 min; GST-TFs on glutathione beads, 16-mer random dsDNA library, 0.1% formaldehyde crosslink after washing; high values mean tight binding
FEV = target: T1, FEV (Homo sapiens, UniProt Q99581 1-238); conditions: protein: recombinant; tags: N-terminal GST; dsDNA, one strand shown
T1 sequence: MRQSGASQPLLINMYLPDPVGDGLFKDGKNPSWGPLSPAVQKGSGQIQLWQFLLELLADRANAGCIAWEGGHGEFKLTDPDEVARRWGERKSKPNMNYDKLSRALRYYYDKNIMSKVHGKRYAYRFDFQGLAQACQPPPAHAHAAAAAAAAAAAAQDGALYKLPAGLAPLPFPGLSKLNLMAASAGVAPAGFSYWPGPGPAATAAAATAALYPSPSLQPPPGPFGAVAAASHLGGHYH
Outline: (§1)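 The binding signal reported is, for every hexamer, its read frequency for a factor over its read frequency for the tag-only sample. Reads came from pools of yeast-expressed, GST-fused human transcription factors on glutathione beads, barcoded with DNA and mixed with that sample, which were incubated with 200 nmole of a random double-stranded 16-mer DNA library in Tris/NaCl/DTT/glycerol buffer at room temperature for 30 min. After washing, the pools were crosslinked with 0.1% formaldehyde, proximity-ligated with BsaI/T4 ligase for 1 h at 37 °C, PCR-amplified and sequenced on an Illumina NextSeq500.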

ETV5 = ETV5 (Homo sapiens, UniProt P41161 1-510); conditions: protein: recombinant; tags: N-terminal GST; dsDNA, one strand shown
Outline: as §1

HSF1 = HSF1 (Homo sapiens, UniProt Q00613 1-529); conditions: protein: recombinant; tags: N-terminal GST; chain copies: 3; dsDNA, one strand shown
Outline: as §1

SPIC = target: T2, SPIC (Homo sapiens, UniProt Q8N5J4 1-248); conditions: protein: recombinant; tags: N-terminal GST; dsDNA, one strand shown
T2 sequence: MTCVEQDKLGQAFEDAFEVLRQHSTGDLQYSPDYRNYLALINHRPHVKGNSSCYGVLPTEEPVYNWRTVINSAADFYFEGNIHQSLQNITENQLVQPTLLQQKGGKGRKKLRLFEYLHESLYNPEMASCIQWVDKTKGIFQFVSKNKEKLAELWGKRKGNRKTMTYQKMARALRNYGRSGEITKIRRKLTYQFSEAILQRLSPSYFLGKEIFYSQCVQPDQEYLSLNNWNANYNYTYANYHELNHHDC
Outline: as §1

ELF4 = ELF4 (Homo sapiens, UniProt Q99607 1-663); conditions: protein: recombinant; tags: N-terminal GST; dsDNA, one strand shown
Outline: as §1

ELK4 = target: T3, ELK4 (Homo sapiens, UniProt P28324-2 1-405); conditions: protein: recombinant; tags: N-terminal GST; dsDNA, one strand shown
T3 sequence: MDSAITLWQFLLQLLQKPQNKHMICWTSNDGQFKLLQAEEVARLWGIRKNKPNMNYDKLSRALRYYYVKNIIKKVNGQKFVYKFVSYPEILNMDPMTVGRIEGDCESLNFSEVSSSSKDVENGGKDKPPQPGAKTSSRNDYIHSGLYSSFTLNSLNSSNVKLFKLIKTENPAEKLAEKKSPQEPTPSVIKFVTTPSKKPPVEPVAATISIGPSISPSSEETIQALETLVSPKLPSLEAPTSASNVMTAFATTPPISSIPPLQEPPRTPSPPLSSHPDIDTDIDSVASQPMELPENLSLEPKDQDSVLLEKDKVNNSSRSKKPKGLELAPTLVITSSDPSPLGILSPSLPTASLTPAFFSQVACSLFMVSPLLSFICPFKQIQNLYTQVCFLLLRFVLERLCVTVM
Outline: as §1

ETV2 = target: T4, ETV2 (Homo sapiens, UniProt O00321 1-342); conditions: protein: recombinant; tags: N-terminal GST; dsDNA, one strand shown
T4 sequence: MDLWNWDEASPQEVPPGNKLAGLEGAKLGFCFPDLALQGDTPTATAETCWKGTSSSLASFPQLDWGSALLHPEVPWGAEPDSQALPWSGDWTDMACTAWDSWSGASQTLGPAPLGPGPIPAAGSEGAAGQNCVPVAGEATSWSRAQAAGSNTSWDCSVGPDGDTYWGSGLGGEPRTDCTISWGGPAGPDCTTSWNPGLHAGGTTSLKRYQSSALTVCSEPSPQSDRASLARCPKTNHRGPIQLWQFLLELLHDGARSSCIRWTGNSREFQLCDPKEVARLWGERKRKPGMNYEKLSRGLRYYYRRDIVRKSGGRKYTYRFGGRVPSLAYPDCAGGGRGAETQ
Outline: as §1

ELF3 = target: T5, ELF3 (Homo sapiens, UniProt P78545 1-371); conditions: protein: recombinant; tags: N-terminal GST; dsDNA, one strand shown
T5 sequence: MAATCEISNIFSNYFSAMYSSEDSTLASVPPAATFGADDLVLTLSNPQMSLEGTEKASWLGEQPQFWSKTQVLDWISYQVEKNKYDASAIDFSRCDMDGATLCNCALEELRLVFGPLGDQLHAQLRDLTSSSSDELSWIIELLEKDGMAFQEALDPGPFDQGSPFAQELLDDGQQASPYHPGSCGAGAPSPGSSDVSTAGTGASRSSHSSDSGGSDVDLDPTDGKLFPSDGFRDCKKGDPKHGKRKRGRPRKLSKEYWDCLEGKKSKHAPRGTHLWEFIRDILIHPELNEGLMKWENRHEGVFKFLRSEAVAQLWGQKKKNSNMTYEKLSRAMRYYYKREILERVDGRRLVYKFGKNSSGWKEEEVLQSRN
Outline: as §1

Chain of HSF1 (Q00613 whole entry): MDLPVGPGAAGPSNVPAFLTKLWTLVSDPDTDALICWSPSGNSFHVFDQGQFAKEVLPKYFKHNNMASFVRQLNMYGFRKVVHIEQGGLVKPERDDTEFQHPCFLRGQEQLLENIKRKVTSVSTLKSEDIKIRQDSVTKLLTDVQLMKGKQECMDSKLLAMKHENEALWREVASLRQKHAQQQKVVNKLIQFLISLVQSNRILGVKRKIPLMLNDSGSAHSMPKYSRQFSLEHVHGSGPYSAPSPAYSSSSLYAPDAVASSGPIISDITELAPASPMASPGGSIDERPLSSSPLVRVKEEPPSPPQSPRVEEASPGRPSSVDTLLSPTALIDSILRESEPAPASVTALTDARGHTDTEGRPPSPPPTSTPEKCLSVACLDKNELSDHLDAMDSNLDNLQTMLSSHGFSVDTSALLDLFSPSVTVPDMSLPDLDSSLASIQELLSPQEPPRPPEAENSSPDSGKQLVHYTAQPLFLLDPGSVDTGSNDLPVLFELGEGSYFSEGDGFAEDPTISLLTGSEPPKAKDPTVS
Chain of ETV5 (P41161 whole entry): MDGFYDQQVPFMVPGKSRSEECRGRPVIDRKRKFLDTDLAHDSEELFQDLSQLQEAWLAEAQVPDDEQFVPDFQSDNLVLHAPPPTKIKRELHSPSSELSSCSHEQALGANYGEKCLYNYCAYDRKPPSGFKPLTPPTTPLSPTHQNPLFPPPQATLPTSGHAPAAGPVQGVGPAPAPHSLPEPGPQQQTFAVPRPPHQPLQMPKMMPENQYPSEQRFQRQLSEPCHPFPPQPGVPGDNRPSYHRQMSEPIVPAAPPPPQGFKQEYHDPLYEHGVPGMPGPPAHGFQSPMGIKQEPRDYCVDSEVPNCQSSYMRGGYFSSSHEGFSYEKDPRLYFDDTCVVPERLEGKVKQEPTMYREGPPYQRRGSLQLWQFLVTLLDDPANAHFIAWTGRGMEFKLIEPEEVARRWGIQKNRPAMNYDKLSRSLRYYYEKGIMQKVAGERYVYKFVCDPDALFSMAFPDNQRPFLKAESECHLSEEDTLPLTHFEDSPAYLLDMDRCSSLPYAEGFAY
Chain of ELF4 (Q99607 whole entry): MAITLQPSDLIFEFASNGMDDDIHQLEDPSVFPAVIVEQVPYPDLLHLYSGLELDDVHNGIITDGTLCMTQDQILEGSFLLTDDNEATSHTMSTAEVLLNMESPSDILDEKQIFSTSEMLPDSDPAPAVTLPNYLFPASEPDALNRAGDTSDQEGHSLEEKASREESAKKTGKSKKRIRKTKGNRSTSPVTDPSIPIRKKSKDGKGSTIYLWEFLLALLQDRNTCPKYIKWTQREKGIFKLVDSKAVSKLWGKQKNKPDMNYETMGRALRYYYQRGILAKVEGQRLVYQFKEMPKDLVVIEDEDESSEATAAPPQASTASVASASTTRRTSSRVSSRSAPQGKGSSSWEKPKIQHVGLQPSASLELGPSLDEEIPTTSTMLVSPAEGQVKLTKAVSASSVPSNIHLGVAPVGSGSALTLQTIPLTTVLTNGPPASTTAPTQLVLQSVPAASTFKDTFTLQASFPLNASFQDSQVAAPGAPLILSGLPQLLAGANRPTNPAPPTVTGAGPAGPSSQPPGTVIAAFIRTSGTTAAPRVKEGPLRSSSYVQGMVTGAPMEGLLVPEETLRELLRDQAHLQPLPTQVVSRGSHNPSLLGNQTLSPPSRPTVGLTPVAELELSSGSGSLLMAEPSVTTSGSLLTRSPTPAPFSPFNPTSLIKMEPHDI

**Q.** What does the source list for CCACGC?
**A.** binding signal (FEV): 1.2 fold enrichment (6-mer frequency, TF over GST control); binding signal (ETV5): 1.15 fold enrichment (6-mer frequency, TF over GST control); binding signal (HSF1): 1.05 fold enrichment (6-mer frequency, TF over GST control); binding signal (SPIC): 1.14 fold enrichment (6-mer frequency, TF over GST control); binding signal (ELF4): 1.22 fold enrichment (6-mer frequency, TF over GST control); binding signal (ELK4): 1.19 fold enrichment (6-mer frequency, TF over GST control); binding signal (ETV2): 1.14 fold enrichment (6-mer frequency, TF over GST control); binding signal (ELF3): 1.24 fold enrichment (6-mer frequency, TF over GST control)
